From PubChem
CHX counter: counter-screen for Shiga toxin inhibitors: cycloheximide protein synthesis inhibition; cell reporter, cycloheximide protein synthesis inhibition counterscreen; max response, %; hit rate 12% among 300,000; in the data active = max response mostly above about 13%, no sharp cut-off; inactive = mostly below about 14%; note: read at 38.3 µM for the half of the compounds with a filed dose
Pf growth 96h: inhibits malaria parasite growth, 96 h. P. falciparum luciferase reporter growth, 96 h. Potency, µM (series often up to 28.7 µM), hits mostly inhibitors. hit rate 6.9% among 320,000. AID 504834; active = well fitted inhibition curve with a large enough effect; inconclusive = small, poorly fitted or top-dose-only effect, or another doubt; inactive = no such curve, though single readings can be large or run the other way
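P. falciparum expressing integrated firefly luciferase, in erythrocytes at 2% hematocrit, 0.05% parasitemia, incubated with compounds 96 h at 37 C, 5% CO2. Growth inhibition read as loss of luminescence; two-generation exposure targets delayed-death apicoplast inhibitors.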
SARS PLP yeast: inhibitors of SARS-CoV papain-like protease in yeast. Potency, µM (series often up to 32.9 µM), most hits filed as activators. S. cerevisiae expressing SARS-CoV PLpro, growth rescue. hit rate 0.19% among 330,000; note: nearly all actives have a fitted effect of over 55% in size
NS1 function inh: influenza NS1 inhibition. Potency, µM (series often up to 46.1 µM). hit rate 0.4% among 270,000. AID 2326; note: actives are rising curves; nearly all actives have a fitted effect of over 50% in size
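Read-out: OD600 growth recovery of NS1-expressing budding yeast. Cells grown overnight at 30C in -URA glucose medium, washed, resuspended and diluted 1:100 in 2% galactose assay medium, pH 6.0. Same strain lacking NS1 served as positive control.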
Pf growth 48h: inhibits P. falciparum growth in the first generation, 48 h; Potency, µM (series often up to 28.7 µM), usual class: inhibitors; AID 504832; P. falciparum luciferase growth in erythrocytes, 48 h; hit rate 5.9% among 310,000; active = well fitted inhibition curve with a large enough effect; inconclusive = small, poorly fitted or top-dose-only effect, or another doubt; inactive = no such curve, though single readings can be large or run the other way
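Growth was read as firefly luciferase luminescence after a 48 h, 37 C, 5% CO2 exposure of compounds to reporter-bearing P. falciparum cultures (0.1% parasitemia, 2% hematocrit final) in Albumax-supplemented RPMI 1640.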
Shiga toxin inh: Shiga toxin inhibition; Vero cells, Shiga toxin protein synthesis inhibition reporter; inhibition, % at 38.7 µM; hit rate 9.2% among 290,000; in the data active = inhibition mostly above about 28%, no sharp cut-off; inactive = mostly below about 43%
A number is an active result; i = inactive; ? = inconclusive; nt = not tested or not shown; [ ] = dose if it differs, or a comment. The list is not random: actives were taken first. Their share in the collection is about 21%. Unless noted, calls come from the whole dose curve.

SMILES	CHX counter	Pf growth 96h	SARS PLP yeast	NS1 function inh	Pf growth 48h	Shiga toxin inh
Cn1c(NCc2c[nH]c3ccccc23)nc2ccccc21	15	i	i	i	i	i
O=C(Cc1cccs1)NNC(=S)NCc1ccc(Cl)cc1	i	i	i	i	i	i
CCN1C(=O)[C@H]2[C@H]3[C@H](O)[C@H](O)C/C(=N\OC[C@@H](C)[C@H](OCc4ccccc4)C(C)C)[C@@H]3CC[C@H]2C1=O	i	?	i	i	10µM	i
COc1ccc(NC(=O)CN2C(=O)COc3ccc(S(=O)(=O)N4CCOCC4)cc32)cc1Cl	i	?	i	i	?	i
Cc1ccc(-n2c(C)cc(C(=O)CSc3n[nH]c(N)n3)c2C)cc1	10.0	3.29µM	i	i	?	i
O=C(NC(=S)NCCN1CCOCC1)c1ccc(F)cc1	i	i	i	i	i	44
CC(C)(C)OC(=O)NCCCC[C@H](NC(=O)c1[nH]cnc1C(=O)Nc1ccc(Cl)cc1)C(=O)OC(C)(C)C	i	5.9µM	i	i	5.2µM	i
Cc1ccc(C(=O)CSc2nccn2-c2ccccc2)cc1	48.9	i	i	i	i	143.3
C=CCn1c(SCCOc2ccc(OC)cc2)nnc1C(C)NC(=O)c1ccc(OC)cc1 (stereo unspecified)	i	6.6µM	i	i	nt	i
COc1cc(OC)cc(C(=O)N2CCC(C(=O)NCCc3ccccc3)CC2)c1	24	i	i	i	i	nt
Cc1onc(-c2c(F)cccc2Cl)c1C(N)=S	i	i	i	nt	?	i
CCn1cc(C(=O)N2CCc3ccccc3C2)c(=O)c2cc(S(=O)(=O)N3CCCCC3)ccc21	i	i	i	i	?	i
COc1cc(C2C3=C(CCCC3=O)Nc3ccc4ncccc4c32)ccc1O (stereo unspecified)	15	i	i	nt	i	i
N/C(=N\OC(=O)CCCc1ccccc1)c1cccc([N+](=O)[O-])c1	i	i	i	i	i	i
COc1ccc(C2CC(c3ccccc3)=NN2c2ccc(/C=N/NC(=O)c3ccncc3)cc2)cc1 (stereo unspecified)	14	?	i	i	?	28
c1ccc(C[C@@H](Nc2cccnc2)c2ccccc2)cc1	nt	nt	nt	i	nt	nt
COc1ccc(C2C3=C(CCCC3=O)Nc3ccc4ncccc4c32)cc1OC (stereo unspecified)	35	0.29µM	i	nt	i	i
CCc1ccc(/C=N/NC(=O)Cc2ccc(OC)c(OC)c2)s1	i	i	i	i	i	i
CN(C)c1ccc(C(=O)/C=C/c2ccco2)cc1	50	i	i	i	i	112
Cc1ccc(C(=O)O/N=C(\N)c2ccccn2)c(Cl)c1	i	?	i	i	?	nt
C/C(=N/NC(=O)c1ccco1)c1ccc(NC(=O)c2ccc(F)cc2)cc1	90.1	i	i	i	i	57.9
CCOc1cc(/C=C2\SC(=Nc3ccc(F)cc3)N(c3ccc(F)cc3)C2=O)ccc1OCC(=O)O	i	?	i	?	?	i
COc1ccc(CC(=O)Nc2nnc(C(C)(C)C)s2)cc1OC	i	4.7µM	i	i	i	i
CCN(Cc1ccncc1)C(=S)Nc1c(C)cccc1C	i	2.08µM	i	i	i	i
COc1ccc(-c2nc(C)ncc2-c2ccc(Cl)cc2)c(O)c1	i	3.7µM	i	i	4.7µM	i
SMILES	CHX counter	Pf growth 96h	SARS PLP yeast	NS1 function inh	Pf growth 48h	Shiga toxin inh
CCCCCCCCSc1nnc(-c2ccc(OC)cc2)o1	i	i	i	i	nt	i
CCN(CC)C(=O)c1[nH]cnc1C(=O)NCc1ccc(CNC(=O)OC(C)(C)C)cc1	nt	?	i	nt	i	nt
O=C(Oc1ccccc1F)c1ccc2c(=O)n3c(nc2c1)CCC3	nt	i	i	nt	i	nt
Cc1nn2c(N3CCN(C)CC3)cc(C(C)(C)C)nc2c1-c1ccccc1	i	3.3µM	i	i	?	i
COC(=O)c1ccccc1NC1=C/C(=N\S(=O)(=O)c2cccs2)c2ccccc2C1=O	28	0.66µM	i	i	nt	i
O=C(C1=C[C@@H](c2ccccc2)C[C@@H](OCc2ccc(CO)cc2)O1)N1CCN(Cc2ccc3c(c2)OCO3)CC1	i	?	i	i	?	i
Cc1ccc(C(=O)Nc2cccc(-c3ccc(N4CCOCC4)nn3)c2)cc1	nt	i	i	nt	?	nt
CC(C)Oc1ccc(C(=O)Nc2ccc(NC(=O)c3ccco3)c(Cl)c2)cc1	40	i	i	i	i	50
COc1ccc(-n2nc(C(=O)N3CCC(C#N)CC3)c3c4ccccc4n(C)c3c2=O)cc1	nt	nt	nt	i	nt	nt
NS(=O)(=O)c1c(Sc2ccccc2C(=O)O)ccc2ccccc12	30	i	i	i	i	nt
CCOc1ccc(Br)cc1S(=O)(=O)Nc1cccnc1	i	i	i	?	i	i
O=C(/C=C/c1cn(-c2ccccc2)nc1-c1cccnc1)N1CCCC1	i	?	i	nt	?	i
CN(C)/C=C/C(=O)c1ccc([N+](=O)[O-])c(CS(=O)(=O)c2ccccc2)c1	i	i	i	i	i	i
COC(=O)c1ccc(-n2cc(-c3ccc(OC)cc3)[nH]c2=S)cc1	i	?	i	i	?	i
CC(C)COc1ccc(C(=O)Nc2ccc(NC(=O)c3ccco3)c(Cl)c2)cc1	i	i	i	i	nt	i
CN(C)c1ccc(C(=O)OCc2ccc(Br)cc2)cc1	i	i	i	i	nt	67.1
Cc1nc(CCNC(=O)c2cc(COc3ccc(F)cc3Cl)on2)sc1C	i	i	i	i	i	i
O=C(Nc1nn[nH]n1)c1cc(-c2ccc(Cl)c(Cl)c2Cl)nc2ccccc12	i	2.3µM	i	i	i	i
COc1ccccc1NC(=O)Nc1nc(CC(=O)N2CCN(c3ccccc3)CC2)cs1	nt	?	i	nt	12µM	nt
CCOC(=O)c1c(NC(=O)CN(CC)CC)sc2c1CCN(C(=O)OCC)C2	i	8.3µM	i	i	9.3µM	i
O=C1CCC(C(=O)N2CCCO2)CN1Cc1cccc(C(F)(F)F)c1 (stereo unspecified)	29	i	i	i	i	44
CS(=O)(=O)N1CCN(c2ccccc2NC(=O)c2ccc3ccccc3c2)CC1	i	?	i	i	12µM	i
Cc1cc(C(=O)N/N=C/c2c(C)nn(-c3ccccc3)c2Cl)n[nH]1	18	i	i	i	?	49
CC(=O)Nc1ccc(C(=O)NC(C)c2ccc(-n3ccnc3)cc2)cc1 (stereo unspecified)	i	i	i	i	i	i
COCCCNC(=O)/C(C#N)=C/c1c(N2CCN(c3ccccc3)CC2)nc2c(C)cccn2c1=O	i	10.4µM	i	i	13.1µM	i
SMILES	CHX counter	Pf growth 96h	SARS PLP yeast	NS1 function inh	Pf growth 48h	Shiga toxin inh
COc1ccc(S(=O)(=O)n2nc(C)cc2C)cc1OC	i	?	i	i	i	i
CCOC(=O)c1c(NC(C)=O)sc2c1CCN(Cc1ccccc1)C2	i	?	i	i	i	i
c1ccc2c[n+](CCCC[n+]3ccc4ccccc4c3)ccc2c1	nt	nt	nt	i	nt	nt
CC(C)(CNC(=O)CC1C(=O)NCCN1Cc1cccc(F)c1F)N1CCOCC1 (stereo unspecified)	i	i	i	i	i	i
CC(=O)c1c(C(C)=O)c(C)n(C2CCCCC2)c1C	i	1.5µM	i	i	i	i
NC(=O)C1CC12c1ccccc1-c1ccccc12 (stereo unspecified)	i	i	i	i	i	i
COc1ccc(N2C(=O)CSC2c2ccc([N+](=O)[O-])cc2)cc1 (stereo unspecified)	i	5.2µM	i	i	nt	i
CCCCCc1ccc(-c2cn(Cc3ccc([N+](=O)[O-])cc3)nn2)cc1	i	?	i	i	i	i
COc1ccccc1C(O)(C(=O)NNc1ccccc1C)c1ccccc1OC	i	6.6µM	i	i	?	i
CC(C)C(C(=O)NCC1CCCO1)N(Cc1cccs1)C(=O)CNS(=O)(=O)c1ccccc1 (stereo unspecified)	i	i	i	i	i	i
